# Results: PubChem BioAssay
# The source made the active and inactive calls.
# Columns and labels:
# [1] = binders of probe aFSTL3 on microarray, primary screen, stem cell growth factor project, biochemical, small-molecule microarray, fluorescence 635/667 (AID 1064); details: higher = more signal;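 also: measures binding of the biotinylated anti-FSTL3 antibody to printed compounds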
# [2] = binders from COS7 lysate, DM2A8 probe, primary screen, torsin A project, cell lysate, small-molecule microarray, fluorescence 635/667 (AID 1065); details: higher = more signal, COS7 lysate expressing mutant human TOR1A
# [3] = binders of probe aFGF2 on microarray, primary screen, stem cell growth factor project, biochemical, small-molecule microarray, fluorescence 635/667 (AID 1067); details: higher = more signal;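 also: measures binding of biotinylated aFGF2 protein to printed compounds on slides; z-score merges feature fluorescence and signal-to-noise across triplicate slides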
# [4] = binders of probe aFGF10 on microarray, primary screen, stem cell growth factor project, biochemical, small-molecule microarray, fluorescence 635/667 (AID 1071); details: higher = more signal;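 also: score merges 667 nm spot intensity and signal to noise from triplicate slides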
# [5] = target: Neurogenic locus notch homolog protein 2 (Homo sapiens) (UniProt Q04721); test: Notch2 binders on small-molecule microarrays, primary screen, biochemical, small-molecule microarray, 635 nm fluorescence, stem cell growth factors (AID 1073); details: Notch2 binding, higher = more signal
# [6] = target: Pro-neuregulin-1, membrane-bound isoform (Homo sapiens) (UniProt Q02297); test: NRG1 binders on small-molecule microarrays, primary screen, psychiatric disease protein project, biochemical, small-molecule microarray, fluorescence 635/667 (AID 1075); details: NRG1 binding, 635 nm fluorescence, higher = more signal;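 also: score combines 667 nm spot fluorescence with signal to noise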
# [7] = test system: Neuregulin-1 EGF-like domain; test: binders of neuregulin-1 EGF-like domain, primary screen, biochemical, small-molecule microarray, 635 nm fluorescence (AID 1081); details: small-molecule microarray binding, higher = more signal;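 also: binding of the protein to compounds printed on small-molecule microarray slides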
# [8] = FRG1 promoter luciferase signal modulators, primary screen, FRG1 inhibition for FSHD, cell-based, C2C12 myotubes, firefly/Renilla luciferase, luminescence (AID 1084); details: higher = more signal, called active from +8 up or from −8 down
# [9] = binders of probe aFST on microarray, primary screen, stem cell growth factor project, biochemical, small-molecule microarray, fluorescence 635/667 (AID 1086); details: higher = more signal;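 also: score merges 667 nm fluorescence with signal-to-noise of each printed compound spot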
# [10] = binders of probe aHhip on microarray, primary screen, stem cell growth factor project, biochemical, small-molecule microarray, fluorescence 635/667 (AID 1087); details: higher = more signal;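 also: score merges spot fluorescence at 667nm with spot signal to noise ratio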
# [11] = test system: PRMT1 (protein arginine N-methyltransferase 1); test: PRMT1 binders on small-molecule microarrays, primary screen, biochemical, small-molecule microarray, 635 nm fluorescence (AID 1088); details: small-molecule microarray binding, higher = more signal;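 also: binding of Prmt1 protein to compounds spotted on small-molecule microarray slides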
# [12] = yeast growth modulation, basal conditions, primary screen, YJM789 clinical isolate, OD600, 24 h (AID 1089);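 also: growth of clinical yeast isolate S. cerevisiae YJM 789 seeded 1000 cells per well; test concentration not given here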; details: S. cerevisiae YJM789 growth, higher = more signal, called active from +8 up or from −8 down
# [13] = fission yeast growth modulation, primary screen, strain 972, OD600, 24 h, no modulator (AID 1090);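 also: basal condition with compound alone and no growth modifier present; test concentration not given here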; details: S. pombe 972 growth, higher = more signal, called active from +8 up or from −8 down
# [14] = S. cerevisiae growth modulation with rapamycin, primary screen, strain BY4716, OD600, 96 h (AID 1091); details: higher = more signal, called active from +8 up or from −8 down; also: test concentration not given here
# [15] = target: Torsin-1A-interacting protein 2 (Homo sapiens) (UniProt Q8NFQ8); test: LULL1 binders on small-molecule microarray, primary screen, cell lysate, human LULL1 lysate, 635/667 nm fluorescence (AID 1092); details: hLULL1 lysate binding, 635 nm fluorescence, higher = more signal;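 also: probe is lysate of COS7 cells overexpressing human LULL1; score merges per-feature 667 nm fluorescence with signal-to-noise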
# [16] = E. coli growth modulation, two-sided OD650, primary screen, E. coli filamentation project, strain DRC41, 24 h (AID 1093); details: OD650, 24 h, higher = more signal, called active from +8 up or from −8 down;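 also: MC1000 strain lacking acrAB efflux and sulA so SOS filamentation is blocked; test concentration not given here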
# [17] = small-molecule microarray binders of probe aLefty2, primary screen, biochemical, biotinylated probe, 635/667 nm fluorescence (AID 1094); details: higher = more signal;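 also: score merges spot fluorescence near 667 nm with spot signal-to-noise ratio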
# [18] = test system: Noggin (protein binding on small-molecule microarray); test: Noggin binders on small-molecule microarray, primary screen, biochemical, 635/667 nm fluorescence (AID 1095); details: 635 nm fluorescence, higher = more signal;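 also: score merges 667 nm feature fluorescence with signal to noise over triplicate slides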
# [19] = target: Neurogenic locus notch homolog protein 3 (Homo sapiens) (UniProt Q9UM47); test: NOTCH3 binders on small-molecule microarray, primary screen, biochemical, 635/667 nm fluorescence (AID 1096); details: NOTCH3 binding, 635 nm fluorescence, higher = more signal
# [20] = small-molecule microarray binders of probe aEGFR, primary screen, biochemical, biotinylated probe, 635/667 nm fluorescence (AID 1097); details: higher = more signal;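 also: probe is a biotinylated anti-EGFR antibody binding compounds printed on slides; score combines fluorescence near 667 nm and signal to noise of each spot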
# Sequence of Torsin-1A-interacting protein 2 (Homo sapiens) (Q8NFQ8 whole entry, looked up): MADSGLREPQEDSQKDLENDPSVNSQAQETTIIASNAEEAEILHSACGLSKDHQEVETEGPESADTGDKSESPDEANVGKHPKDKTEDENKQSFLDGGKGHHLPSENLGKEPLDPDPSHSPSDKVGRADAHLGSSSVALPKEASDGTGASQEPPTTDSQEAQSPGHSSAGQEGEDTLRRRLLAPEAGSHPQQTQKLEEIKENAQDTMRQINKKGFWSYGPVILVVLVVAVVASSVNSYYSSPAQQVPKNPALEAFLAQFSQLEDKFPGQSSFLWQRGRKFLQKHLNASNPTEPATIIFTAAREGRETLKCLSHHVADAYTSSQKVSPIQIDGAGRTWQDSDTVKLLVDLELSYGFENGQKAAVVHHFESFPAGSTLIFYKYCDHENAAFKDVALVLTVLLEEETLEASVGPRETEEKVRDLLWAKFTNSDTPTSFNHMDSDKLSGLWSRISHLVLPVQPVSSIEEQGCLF
# Sequence of Neurogenic locus notch homolog protein 3 (Homo sapiens) (Q9UM47 whole entry, looked up): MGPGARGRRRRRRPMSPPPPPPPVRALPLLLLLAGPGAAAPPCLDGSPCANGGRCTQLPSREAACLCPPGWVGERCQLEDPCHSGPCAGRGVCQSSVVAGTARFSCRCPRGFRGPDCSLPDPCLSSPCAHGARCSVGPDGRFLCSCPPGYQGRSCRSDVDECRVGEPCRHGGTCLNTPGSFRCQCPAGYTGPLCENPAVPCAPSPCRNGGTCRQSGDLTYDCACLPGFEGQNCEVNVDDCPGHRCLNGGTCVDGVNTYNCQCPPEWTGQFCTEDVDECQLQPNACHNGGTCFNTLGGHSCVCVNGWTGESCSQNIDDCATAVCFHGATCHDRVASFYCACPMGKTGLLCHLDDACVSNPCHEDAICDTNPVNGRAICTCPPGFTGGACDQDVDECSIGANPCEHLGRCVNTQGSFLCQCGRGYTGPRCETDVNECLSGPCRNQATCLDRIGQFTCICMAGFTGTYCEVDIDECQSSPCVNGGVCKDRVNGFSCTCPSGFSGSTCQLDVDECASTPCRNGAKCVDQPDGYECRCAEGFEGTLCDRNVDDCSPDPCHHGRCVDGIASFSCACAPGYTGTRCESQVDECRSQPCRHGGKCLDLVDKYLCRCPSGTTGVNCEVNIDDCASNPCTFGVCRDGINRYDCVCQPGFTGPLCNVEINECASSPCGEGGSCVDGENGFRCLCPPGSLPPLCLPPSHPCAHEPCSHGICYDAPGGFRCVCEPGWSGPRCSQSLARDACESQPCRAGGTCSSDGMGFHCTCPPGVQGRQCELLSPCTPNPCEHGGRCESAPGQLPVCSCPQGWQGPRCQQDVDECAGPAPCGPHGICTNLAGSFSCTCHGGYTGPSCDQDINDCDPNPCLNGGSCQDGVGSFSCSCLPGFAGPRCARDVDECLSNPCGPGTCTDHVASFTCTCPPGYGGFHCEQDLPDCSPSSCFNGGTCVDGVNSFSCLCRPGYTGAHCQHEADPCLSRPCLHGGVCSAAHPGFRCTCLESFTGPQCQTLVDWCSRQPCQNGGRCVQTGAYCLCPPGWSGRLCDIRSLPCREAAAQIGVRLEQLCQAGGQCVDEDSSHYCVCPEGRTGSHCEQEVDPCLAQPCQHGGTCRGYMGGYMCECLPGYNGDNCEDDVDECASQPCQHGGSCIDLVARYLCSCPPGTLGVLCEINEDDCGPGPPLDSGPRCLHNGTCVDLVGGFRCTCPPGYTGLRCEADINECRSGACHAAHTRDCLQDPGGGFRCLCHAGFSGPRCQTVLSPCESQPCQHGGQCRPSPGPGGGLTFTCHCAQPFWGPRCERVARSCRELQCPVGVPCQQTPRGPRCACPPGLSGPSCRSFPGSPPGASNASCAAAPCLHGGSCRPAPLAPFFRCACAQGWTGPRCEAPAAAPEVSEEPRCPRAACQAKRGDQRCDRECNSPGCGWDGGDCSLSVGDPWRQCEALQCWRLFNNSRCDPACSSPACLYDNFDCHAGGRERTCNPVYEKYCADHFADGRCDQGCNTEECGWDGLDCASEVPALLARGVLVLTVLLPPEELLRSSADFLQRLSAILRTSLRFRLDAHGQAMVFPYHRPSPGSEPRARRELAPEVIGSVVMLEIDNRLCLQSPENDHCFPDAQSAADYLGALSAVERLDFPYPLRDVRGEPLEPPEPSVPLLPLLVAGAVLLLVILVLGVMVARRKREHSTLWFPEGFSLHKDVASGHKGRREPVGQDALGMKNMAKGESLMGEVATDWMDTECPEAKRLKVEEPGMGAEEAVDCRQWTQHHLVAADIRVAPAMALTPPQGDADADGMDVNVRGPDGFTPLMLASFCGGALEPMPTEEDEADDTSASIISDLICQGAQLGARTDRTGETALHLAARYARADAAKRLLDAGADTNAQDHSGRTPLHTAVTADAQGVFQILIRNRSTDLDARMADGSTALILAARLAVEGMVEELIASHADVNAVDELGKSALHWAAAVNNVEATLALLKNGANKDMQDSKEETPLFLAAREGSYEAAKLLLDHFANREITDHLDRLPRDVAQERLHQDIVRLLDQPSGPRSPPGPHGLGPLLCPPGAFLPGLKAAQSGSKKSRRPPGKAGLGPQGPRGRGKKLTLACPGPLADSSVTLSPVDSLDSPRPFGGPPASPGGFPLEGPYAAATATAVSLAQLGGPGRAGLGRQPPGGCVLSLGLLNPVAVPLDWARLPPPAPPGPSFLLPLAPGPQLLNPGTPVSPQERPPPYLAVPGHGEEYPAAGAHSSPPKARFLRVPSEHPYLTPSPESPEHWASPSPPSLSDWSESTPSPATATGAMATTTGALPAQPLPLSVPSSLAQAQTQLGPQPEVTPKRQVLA
# Sequence of Pro-neuregulin-1, membrane-bound isoform (Homo sapiens) (Q02297 whole entry, looked up, the tested form may be a part, canonical isoform): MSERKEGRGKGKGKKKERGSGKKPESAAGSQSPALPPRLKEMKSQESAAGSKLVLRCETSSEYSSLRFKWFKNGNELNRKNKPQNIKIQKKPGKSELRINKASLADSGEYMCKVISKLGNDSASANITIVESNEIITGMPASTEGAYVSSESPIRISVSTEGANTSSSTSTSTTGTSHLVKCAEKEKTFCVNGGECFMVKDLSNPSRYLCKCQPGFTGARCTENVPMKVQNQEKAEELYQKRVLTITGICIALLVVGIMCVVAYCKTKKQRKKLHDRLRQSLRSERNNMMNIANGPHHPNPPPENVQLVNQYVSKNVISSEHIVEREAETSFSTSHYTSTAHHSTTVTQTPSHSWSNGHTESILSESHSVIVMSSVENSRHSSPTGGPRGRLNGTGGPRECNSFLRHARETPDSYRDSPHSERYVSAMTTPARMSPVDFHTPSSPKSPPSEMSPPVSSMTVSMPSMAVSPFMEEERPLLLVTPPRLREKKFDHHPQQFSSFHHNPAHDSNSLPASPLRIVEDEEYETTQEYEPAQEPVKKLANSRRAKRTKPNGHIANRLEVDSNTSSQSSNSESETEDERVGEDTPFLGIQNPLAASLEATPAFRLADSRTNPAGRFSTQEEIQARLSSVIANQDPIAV
Compound,composite z-score [1],composite z-score [2],composite z-score [3],composite z-score [4],composite z-score [5],composite z-score [6],composite z-score [7],z-score [8],composite z-score [9],composite z-score [10],composite z-score [11],z-score [12],z-score [13],z-score [14],composite z-score [15],z-score [16],composite z-score [17],composite z-score [18],composite z-score [19],composite z-score [20]
C=C(C(=O)CC[C@@H](OC(=O)c1cccnc1)c1ccc(OCCO)cc1)C(C)C,-0.408,-0.294,-0.113,1.27,-0.121,0.739,1.06,-2.68 (inactive),0.128,-0.0994,1.57,-24.3 (active),-20.5 (active),-4.75 (inactive),0.111,-0.808 (inactive),-0.209,1.58,0.344,-0.0972
O=C(CS)NCCCCCCNC(=O)[C@H]1C[C@H]2C(=O)N3CCC[C@H]3C(=O)N2[C@H]1c1ccc(O)cc1,0.112,-0.0248,-0.0759,-0.15,-0.183,0.883,1.31,1.04 (inactive),0.416,0.0749,1.42,-0.637 (inactive),0.0932 (inactive),0.369 (inactive),2.22,-0.506 (inactive),-0.0845,1.21,0.905,-0.208
O=C(NCC(O)CO)[C@@]1(Cc2ccccc2)N=C(c2ccc(OCCCO)cc2)O[C@H]1c1ccccc1 (stereo not given in full),1.32,0.691,0.16,0.36,-0.0617,1.39,1.26,-1.89 (inactive),1.08,0.415,0.814,-0.738 (inactive),-0.456 (inactive),-1.26 (inactive),3.57,1.62 (inactive),0.491,0.431,-0.376,0.298
COc1cc(NN2C(C(O)c3ccccc3)C=CC3C(=O)N(c4ccccc4)C(=O)C32)cc(OC)c1OC (stereo not given),-0.0824,0.215,0.135,1.13,1.56,1.87,1.38,0.556 (inactive),1.08,-0.194,1.34,0.694 (inactive),-0.933 (inactive),0.126 (inactive),3.5,-0.288 (inactive),0.17,0.833,1.03,0.016
O=C1O[C@@H](c2ccccc2)[C@@H](c2ccccc2)N2[C@@H](c3ccc(O)cc3)[C@]3(C(=O)Nc4ccc(C#CCCO)cc43)[C@@H](C(=O)N3CCCCCCC3)[C@H]12,2.71,1.72,0.442,0.888,0.347,1.62,1.25,-1.61 (inactive),2.57,1.64,1.55,0.36 (inactive),0.67 (inactive),1.51 (inactive),3.5,-0.306 (inactive),1.26,1.48,0.939,0.079
O=C1C2C=CC(C(O)c3ccc(B(O)O)cc3)N(Nc3ccc([N+](=O)[O-])cc3)C2C(=O)N1c1ccccc1 (stereo not given),-0.28,0.378,0.0121,0.84,1.46,1.56,1.05,0.663 (inactive),1.25,-0.236,1.26,-26.5 (active),-16.1 (active),0.847 (inactive),2.54,-0.465 (inactive),0.143,0.288,1.03,0.105
O=C(CS)NCCCCCNC(=O)[C@H]1C[C@H]2C(=O)N[C@@H](Cc3ccccc3)C(=O)N2[C@H]1c1cccc(OCCO)c1,0.0238,1.31,-0.0195,1.16,0.617,0.244,1.33,-0.676 (inactive),0.551,-0.156,1.52,-3.02 (inactive),-0.991 (inactive),-0.276 (inactive),2.55,1.94 (inactive),0.0669,1.44,1.09,0.12
C=C[C@@H](C)[C@@H](OC(=O)Nc1ccc(OC)cc1)c1ccc(O)c2ccccc12,-0.262,0.173,-0.0423,0.245,-0.11,0.543,1.03,2.58 (inactive),0.105,-0.128,0.906,-24.7 (active),-20.9 (active),-3.73 (inactive),1.15,1.02 (inactive),-0.17,1.15,0.514,-0.116
CC(=O)n1cc(C(O)C2C=CC3C(=O)N(c4ccccc4)C(=O)C3N2Nc2ccc(C#N)cc2)c2ccccc21 (stereo not given),-0.0594,-0.234,0.106,0.794,1.5,1.8,1.29,0.471 (inactive),0.296,0.0373,1.33,-0.589 (inactive),1.09 (inactive),1.85 (inactive),3.4,-0.795 (inactive),0.401,-0.244,0.48,-0.0804
CCOC(=O)C[C@H]1[C@H](OC(=O)c2ccccc2-c2ccccc2)[C@@H](NC(=O)c2ccc(-c3ccccc3)cc2)c2cc(OCCCO)ccc2N1C(=O)c1ccccc1,-0.491,0.167,-0.0428,0.69,0.56,0.106,0.787,-0.172 (inactive),0.342,0.177,0.997,0.742 (inactive),0.5 (inactive),1.7 (inactive),1.99,1.04 (inactive),-0.0888,0.603,0.695,0.104
